# L3MBTL1 block: qHTS Assay for the Inhibitors of L3MBTL1; Lethal(3)malignant brain tumor-like protein 1 (Homo sapiens), Q9Y468; AlphaScreen L3MBTL1–H3K9me1 peptide binding; Potency, µM (top dose mostly 57.1 µM), for the others: at the highest dose activity, negative = inhibition, usual class: inhibitors; 230,000 compounds, 0.66% hits; AID 485360, 2010; note: % is set by controls: 0 for no effect and ±100 for the full control effect; nearly all actives have a fitted effect of over 60% in size
#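 Read-out is AlphaScreen signal from streptavidin donor and nickel chelate acceptor beads (10 ug/mL final each) bridging L3MBTL1 (50 nM) and biotinylated K9-monomethylated H3(1-15) peptide (75 nM), after 30 min compound exposure at room temperature.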
# BAZ2B block: qHTS Assay for Inhibitors of BAZ2B. 360,000 compounds, 4.4% hits. Potency, µM (top dose mostly 114 µM), inactives show at the top dose activity change, negative = inhibition, most hits filed as inhibitors. AlphaScreen BAZ2B-H3K14Ac peptide displacement. AID 504333, 2011; note: % is set by controls: 0 for no effect and ±100 for the full control effect; nearly all actives have a fitted effect of over 60% in size
#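 AlphaScreen displacement of biotin-H3(5-23)K14Ac peptide (50 nM final) from BAZ2B (50 nM final) in PBS pH 7.4, 0.01% Tween-20; complex preformed 30 min RT, then compounds (top 110 uM) 30 min RT, beads 20 min dark.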
# HP1b binding inh: HTS for Inhibitors of HP1-beta Chromodomain Interactions with Methylated Histone Tails; AlphaScreen HP1-beta / biotin-H3K9me3 peptide binding; Potency, µM (titrated, usually from 114 µM), without a hit: top-dose activity change, negative = inhibition, hits mostly inhibitors; 390,000 compounds, 0.56% hits; AID 540317, 2011; note: nearly all actives have a fitted effect of over 70% in size
# Target sequence (P83916 whole entry, looked up): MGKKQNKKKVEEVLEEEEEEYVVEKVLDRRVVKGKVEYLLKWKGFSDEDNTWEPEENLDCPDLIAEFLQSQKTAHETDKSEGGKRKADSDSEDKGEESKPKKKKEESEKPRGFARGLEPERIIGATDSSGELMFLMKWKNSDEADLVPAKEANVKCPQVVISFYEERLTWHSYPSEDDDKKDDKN
#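 HP1-beta protein (50 nM final) preincubated 30 min at room temperature with biotinylated H3(1-18)K9me3 peptide (50 nM) in PBS pH 7.4, 0.01% Tween-20, then compound added for 30 min. AlphaScreen streptavidin donor/nickel chelate acceptor beads (10 ug/mL final), 30 min dark, luminescence read.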
# JMJD2A Tudor: qHTS Assay for Inhibitors of JMJD2A-Tudor Domain | Potency, µM (titrated, usually from 114 µM), for inactives: at the highest dose activity change, negative = inhibition, most hits filed as inhibitors | AID 504339, 2011 | AlphaScreen JMJD2A-Tudor / H3K4me3 peptide binding | Lysine-specific demethylase 4A (Homo sapiens), O75164 | 390,000 compounds, 4.4% hits; note: % is set by controls: 0 for no effect and ±100 for the full control effect; nearly all actives have a fitted effect of over 50% in size
# G9a inh: qHTS Assay for Inhibitors of Histone Lysine Methyltransferase G9a; G9a H3K9 monomethylation, AlphaScreen, 2 h; 350,000 compounds, 8.8% hits; Potency, µM (series often up to 102 µM), without a hit: at the highest dose activity, negative = inhibition, usual class: inhibitors; note: % is set by controls: 0 for no effect and ±100 for the full control effect; nearly all actives have a fitted effect of over 75% in size
# Target sequence (Q96KQ7 913-1193 limits assumed): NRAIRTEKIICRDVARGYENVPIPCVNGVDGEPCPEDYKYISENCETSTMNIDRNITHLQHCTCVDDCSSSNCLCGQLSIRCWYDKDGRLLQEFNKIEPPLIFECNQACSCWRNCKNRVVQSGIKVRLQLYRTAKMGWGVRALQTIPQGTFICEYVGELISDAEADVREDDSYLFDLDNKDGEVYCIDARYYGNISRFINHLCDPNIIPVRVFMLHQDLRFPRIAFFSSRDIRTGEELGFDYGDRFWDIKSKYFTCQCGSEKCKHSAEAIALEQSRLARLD
#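 Readings reflect AlphaScreen signal from monomethyl-H3K9 antibody detection. HMT at 20 nM; substrate b-H3K9 500 nM; cofactor SAM 20 uM; 2 h RT reaction; compounds tested as titrations in qHTS with 15 min preincubation.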
# Sfp inh: qHTS Assay for Inhibitors of Bacillus subtilis Sfp phosphopantetheinyl transferase (PPTase) | Biochemical Sfp PPTase activity, qHTS | AID 1490, 2009 | 4'-phosphopantetheinyl transferase ffp (Bacillus subtilis), Q9F4F7 | Potency, µM, for inactives: largest response in the series, negative = inhibition, usual class: inhibitors | 310,000 compounds, 3.5% hits;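 note: the enzyme is Sfp with the accession as filed and its product quenches rhodamine fluorescence; 0% = enzyme reaction without inhibitor and -100% = no enzyme wells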
#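 Reaction rates are the 30-min fluorescence difference (ex 525, em 598 nm) in wells containing 15 nM Sfp, 5 uM rhodamine-CoA and 12.5 uM BHQ-2-YbbR at pH 7.6 with 10 mM MgCl2.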
# * marks the source's active call; other numbers are inactive results; ? = inconclusive; . = no result given; [ ] = remark or other dose. Compounds with a hit are over-represented: about 12% of the library has one in this group of screens. Calls come from the whole dose curve; as a rule, active = well fitted curve in the direction sought with a large enough effect; inconclusive = small, poorly fitted or top-dose-only effect, or another doubt; inactive = no such curve, though single readings can be large; an effect the other way counts as inactive or inconclusive. Potency is the fitted concentration of half-maximal effect.
SMILES,L3MBTL1 block,BAZ2B block,HP1b binding inh,JMJD2A Tudor,G9a inh,Sfp inh
Cc1ccccc1C(=O)NC(=S)Nc1sc2c(c1C#N)CCCC2,-11.0%,-37.3%,-10.6%,?,?,8.5%
C#CCOCCOCCOCCNc1nc(N2CCN(C(=O)[C@H](CCC(=O)O)n3cc(C(N)CC(C)C)nn3)CC2)nc(N2CCN(C(=O)[C@H](CCC(=O)O)n3cc(C(N)[C@H](C)CC)nn3)CC2)n1 (stereo not given in full),8.2%,50.1µM*,27.2%,79.4µM*,-132.6%[59 µM],-6.8%
Cc1ccc(OCC(=O)NNC(=S)NC(=O)C2CC2)c(C)c1,.,-22.5%,.,.,10µM*,11.1%
COC(=O)Cn1c2c(c3cc(C)ccc31)CCCC2,-18.6%,-62.8%,-9.2%,-30.1%,?,-2.1%
COc1ncc2ncc(=O)n(Cc3ccc(F)cc3)c2n1,.,.,.,.,-2.4%[12.7 µM],19.7%
CCN(CC)CCNc1nc(SC)nc2sc3c(c12)CCN(C)C3,.,-10.1%,-24.2%,-29.5%,?,5.6%
CCOc1ccc(N2CC(C(=O)Nc3nnc(Cc4ccc(OC)cc4)s3)CC2=O)cc1 (stereo not given),.,2.6%,8.4%,-12.7%,10µM*,-8.1%
Fc1ccc(-c2nnc(SCc3ncc(-c4ccccc4)o3)n2CC2CCCO2)cc1 (stereo not given),6.5%,9.2%,60.8%,-21.6%,?,0.7%
Cc1cccc(N/N=C/c2ccncc2)c1,.,-38.9%,-8.6%,?,50.1µM*,3.4%
Cn1c(=O)c(-c2cc(F)cc(F)c2)nc2cnc(Oc3ccccc3)nc21,.,.,.,.,?,-4.1%
Cc1cccc(-n2nnnc2SCC(=O)Nc2ccc(N3CCN(C)CC3)cc2)c1,.,?,-3.4%,?,44.7µM*,3.8%
O=[N+]([O-])c1ccccc1N/N=C/c1c[nH]c2ccccc12,?,10µM*,12.6µM*,11.2µM*,?,6.9%
CCCC(=O)N(Cc1cc(=O)[nH]c2ccccc12)c1ccc(C)cc1,.,-3.0%,-9.2%,89.1µM*,25.1µM*,-8.7%
O=C1CN=C(Nc2ccccc2)N1Cc1cccs1,8.8%,2.8%[57.1 µM],41.6%,-10.0%,79.4µM*,8.8%
CCN(CC)S(=O)(=O)c1ccc(O)c(NC(=O)CN2CCc3ccccc3C2)c1,-0.7%,-2.5%,33.6%,9.0%,14.9%,33.0%
CCCCN(CC)C(=O)CSc1nc2n[nH]c(C)c2c(=N)n1-c1ccc(CC)cc1,.,-9.6%,-3.2%,-31.4%,5.3%[59 µM],.
Cc1ccc(CNC(=O)c2ccc3c(c2)NC(=O)C(CS(=O)(=O)Cc2cccc(C)c2)N3)cc1 (stereo not given),.,6.0%[57.1 µM],46.7%,-15.5%,14.1µM*,.
COC(=O)CCCC(=O)N1CCC(CO)(CCc2ccccc2)CC1,11.5%,6.5%,22.5%,-5.5%,2.0%,15.1%
CCOC(=O)c1[nH]cnc1C(=O)Nc1ccccc1OC,?,89.1µM*,34.0%,?,?,1.6%
Cc1csc(C(C#N)C(=O)c2ccncc2)n1 (stereo not given),?,-37.6%,14.3%,-16.6%,50.1µM*,-9.7%
COc1ccc(C)cc1N(C)C(=O)Cc1c(C(=O)O)n(C)c2ccccc12,.,0.4%,8.8%,-13.2%,11.8%,12.6%
COc1cccc(/C=C/C(=O)OCC(=O)NCCC2=CCCCC2)c1,-3.8%[2.29 µM],-28.5%,21.0%,8.91µM*,-1.9%,13.4%
CC1O[C@@H](OCC2O[C@@H](Oc3cc(O)c4c(c3)OC(c3ccc(O)cc3)CC4=O)[C@H](O)[C@@H](O)[C@@H]2O)[C@H](O)[C@H](O)[C@H]1O (stereo not given in full),-4.3%,4.7%,22.1%,-19.0%,-15.9%[12.7 µM],.
CCOc1cc(CNC(C)(C)CO)cc(Br)c1OCc1ccc(Cl)cc1Cl,-3.4%,-28.0%,14.5%,-17.9%,30.8%[0.501 µM],44.7µM*
CCc1ccc(CNC(=O)c2sc3nc[nH]c(=O)c3c2C)cc1,.,4.2%,25.5%[57 µM],-16.8%,7.0%[59 µM],.
SMILES,L3MBTL1 block,BAZ2B block,HP1b binding inh,JMJD2A Tudor,G9a inh,Sfp inh
COc1ccc(OC)c(C2C(C(=O)c3cccs3)=C(O)C(=O)N2CCN2CCOCC2)c1 (stereo not given),.,20.0%,25.3%,-0.4%,44.7µM*,?
CCN=c1scc(-c2ccc3c(c2)NC(=O)CO3)n1N=C1CCCC1,-10.0%,50.1µM*,?,?,?,?
CCc1ccc(NC(=O)c2noc3c2CCC3)cc1,.,50.1µM*,-16.1%,56.2µM*,19.8%[12.7 µM],-16.9%
CCc1nnc(NC(=O)c2cc(C)nc3ccccc23)s1,2.8%,-17.6%,13.0%,-17.3%,?,14.6%
CC[C@H](C)[C@H](NC(=O)[C@H](CCC(=O)O)NC(=O)CNC(=O)[C@@H](NC(=O)[C@@H]1CCCN1C(=O)[C@@H](NC(=O)[C@@H]1CCCN1C(=O)[C@@H]1CCCN1C(=O)[C@H](CC(N)=O)NC(=O)[C@H](CC(N)=O)NC(=O)[C@@H](NC(=O)[C@H](CCSC)NC(=O)[C@H](Cc1c[nH]c2ccccc12)NC(=O)CNC(=O)[C@@H](NC(=O)[C@H](CCC(N)=O)NC(=O)[C@@H](N)CCC(=O)O)[C@@H](C)CC)[C@@H](C)O)[C@@H](C)CC)C(C)C)C(=O)O,.,.,.,.,.,5.5%
O=S(=O)(c1ccc(OCc2nc3ccccc3s2)c(Cl)c1)N1CCOCC1,-7.2%,31.6%,54.4%,3.1%[11.4 µM],50.1µM*,3.6%
CSc1ccc(/C=C/C(=O)OCC(=O)N2CCN(S(=O)(=O)c3ccc(C)cc3C)CC2)cc1,-6.1%,10.4%,18.2%,-11.1%,-1.2%[12.7 µM],.
O=C(NCc1cccnc1)/C(=C\c1ccc(-c2ccc(Br)cc2)o1)S(=O)(=O)c1ccccc1,-8.2%,?,-4.7%,?,14.1µM*,2.0%
COc1cc2c(cc1OC)C1=NC(=O)CN1C(SCc1ccc(C)cc1)=N2,-0.1%,79.4µM*,13.7%,-13.4%[57.1 µM],?,-7.0%
O=C1c2ccccc2C(=O)N1CCc1c[nH]c2ccccc12,-23.4%,-33.2%,16.9%,?,-28.9%,-11.5%
COc1ccc(S(=O)(=O)Nc2nnc(C(C)(C)C)s2)cc1,-1.0%,.,-23.9%,-22.4%,1.78µM*,17.8µM*
CCc1cnccc1CCC(=O)Nc1ccccc1C,.,.,42.8%,-2.9%,.,.
Fc1ccc(N2CCN(c3ncnc4onc(-c5ccc(Cl)cc5)c34)CC2)cc1,.,-17.3%,32.9%,-17.5%,4.3%[59 µM],.
COc1ccc(NC(=O)NC(C)(C(F)(F)F)C(F)(F)F)cc1,-2.6%,-2.6%[57.1 µM],-3.2%,15.8µM*,-2.7%,19.7%
O=C(c1cc(Br)ccc1O)N(Cc1ccco1)Cc1cccs1,.,.,-2.7%[57 µM],-27.7%[57.1 µM],.,.
Cc1ccc(NC(=O)CN(C)C(=O)Cc2ccc3c(c2)CCC3)cc1,-1.4%,9.2%,31.9%,-0.7%,50.1µM*,.
CCc1nc(N2CCN(C(=O)CCl)CC2)c2c3c(sc2n1)CC(C)CC3 (stereo not given),-3.1%,-25.1%,16.9%,-28.8%,79.4µM*,-24.8%
Cc1ccc(NC(=O)C2C3C=CC4(CN(Cc5cccnc5)C(=O)C24)O3)cc1F (stereo not given),-2.3%,0.1%,40.2%,1.4%,44.7µM*,2.2%
